Reference: PubChem BioAssay AID1053205 (Broad Institute, 2014)
Measured potencies and affinities stand elsewhere. Records with an inconclusive call do not appear. Unmarked numbers belong to inactive results.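 How the source made its calls: active means compounds lowering the FRET ratio whose fitted half-maximal concentration is at most twice their top tested dose; inconclusive means flat partial drop between 30 and 70 percent, or bad fit; inactive means the rest.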

target: Voltage-dependent L-type calcium channel subunit alpha-1D (Homo sapiens) (UniProt Q01668); assay: disruptors of CaV1.3 IQ/ICDI domain association – cell-based, HEK293, YFP-IQ/CFP-ICDI FRET, cherry-picks, dose response (AID 1053205); details: HEK293 YFP-IQ/CFP-ICDI FRET ratio, 10 min; series mostly up to 35 µM; FRET change, negative = inhibition: at the top concentration;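 further: 0% = median of neutral control wells and -100% = median of positive control wells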
Sequence (Q01668 whole entry, looked up, the tested form may be a part): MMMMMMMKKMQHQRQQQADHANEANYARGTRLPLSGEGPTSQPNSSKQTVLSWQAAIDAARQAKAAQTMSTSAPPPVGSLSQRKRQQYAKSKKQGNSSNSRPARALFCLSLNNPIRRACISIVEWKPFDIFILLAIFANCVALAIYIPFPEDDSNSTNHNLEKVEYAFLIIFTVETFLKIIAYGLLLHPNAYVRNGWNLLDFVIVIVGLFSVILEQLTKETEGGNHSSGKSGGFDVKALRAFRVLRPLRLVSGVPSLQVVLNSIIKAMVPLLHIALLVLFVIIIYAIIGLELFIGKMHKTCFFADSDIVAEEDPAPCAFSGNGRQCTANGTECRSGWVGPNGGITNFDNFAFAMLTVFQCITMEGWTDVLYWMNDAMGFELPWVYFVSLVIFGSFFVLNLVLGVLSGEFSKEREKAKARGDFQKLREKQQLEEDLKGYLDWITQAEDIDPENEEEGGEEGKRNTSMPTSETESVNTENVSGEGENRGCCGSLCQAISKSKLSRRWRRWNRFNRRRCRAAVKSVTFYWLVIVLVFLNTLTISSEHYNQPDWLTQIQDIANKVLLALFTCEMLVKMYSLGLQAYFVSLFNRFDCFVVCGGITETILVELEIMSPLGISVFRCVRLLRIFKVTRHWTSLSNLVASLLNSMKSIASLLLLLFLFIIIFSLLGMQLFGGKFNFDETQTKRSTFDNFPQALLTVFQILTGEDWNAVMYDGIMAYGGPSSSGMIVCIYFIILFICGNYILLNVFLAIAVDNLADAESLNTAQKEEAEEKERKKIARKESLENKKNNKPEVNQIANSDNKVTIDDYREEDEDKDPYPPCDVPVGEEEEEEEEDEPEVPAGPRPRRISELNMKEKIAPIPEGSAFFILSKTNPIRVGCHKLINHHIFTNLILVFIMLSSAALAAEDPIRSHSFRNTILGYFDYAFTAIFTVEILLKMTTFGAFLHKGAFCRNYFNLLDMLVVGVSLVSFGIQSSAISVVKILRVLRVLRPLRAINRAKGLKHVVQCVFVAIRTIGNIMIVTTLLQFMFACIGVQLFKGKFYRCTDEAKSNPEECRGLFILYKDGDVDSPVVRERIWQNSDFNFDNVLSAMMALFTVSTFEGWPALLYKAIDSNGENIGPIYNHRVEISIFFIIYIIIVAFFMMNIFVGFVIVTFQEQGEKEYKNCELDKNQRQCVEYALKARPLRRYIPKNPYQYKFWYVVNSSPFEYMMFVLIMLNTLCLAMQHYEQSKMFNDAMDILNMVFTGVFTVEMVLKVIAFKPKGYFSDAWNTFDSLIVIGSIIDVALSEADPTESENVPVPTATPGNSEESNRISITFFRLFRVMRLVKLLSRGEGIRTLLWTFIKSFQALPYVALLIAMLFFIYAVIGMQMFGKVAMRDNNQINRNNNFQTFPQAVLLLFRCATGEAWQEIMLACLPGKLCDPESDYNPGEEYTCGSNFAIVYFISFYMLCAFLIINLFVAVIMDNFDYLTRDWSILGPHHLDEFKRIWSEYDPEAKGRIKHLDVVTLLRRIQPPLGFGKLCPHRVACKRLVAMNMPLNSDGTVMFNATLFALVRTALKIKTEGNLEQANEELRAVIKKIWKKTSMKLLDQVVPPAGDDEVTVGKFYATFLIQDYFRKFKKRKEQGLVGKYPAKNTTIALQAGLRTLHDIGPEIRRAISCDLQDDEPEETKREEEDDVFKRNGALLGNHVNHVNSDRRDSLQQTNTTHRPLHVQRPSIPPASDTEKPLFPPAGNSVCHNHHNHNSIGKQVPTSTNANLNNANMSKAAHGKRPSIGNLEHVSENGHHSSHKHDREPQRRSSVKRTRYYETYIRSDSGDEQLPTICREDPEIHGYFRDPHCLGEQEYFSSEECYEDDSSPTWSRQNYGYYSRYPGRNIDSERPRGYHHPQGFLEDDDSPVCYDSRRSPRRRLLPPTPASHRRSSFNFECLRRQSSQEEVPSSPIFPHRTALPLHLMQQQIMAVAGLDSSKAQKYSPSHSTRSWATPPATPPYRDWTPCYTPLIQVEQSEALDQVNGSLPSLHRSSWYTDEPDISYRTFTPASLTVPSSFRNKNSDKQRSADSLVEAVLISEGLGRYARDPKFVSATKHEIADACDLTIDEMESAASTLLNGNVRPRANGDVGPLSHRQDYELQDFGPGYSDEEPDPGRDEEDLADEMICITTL

Row | SMILES | FRET change, negative = inhibition
1 | Cc1cccn2c(=O)c3cc(C(=O)NC(C)c4ccccc4)c(=N)n(CCCn4ccnc4)c3nc12 (stereo unspecified) | 201% [at 16 µM]
2 | O=C(O)C1=CC[C@@H](c2ccc(Cl)cc2)N(S(=O)(=O)c2ccc(Cl)cc2)[C@H]1c1ccc(F)cc1 | 4.82%
3 | C/C(=N\NC(=O)CC#N)c1cc2ccc(O)cc2oc1=O | 427%
4 | COc1ccc(CCNC(=O)c2cc(S(=O)(=O)N3CCCCC3)c[nH]2)cc1OC | 118%
5 | COc1cc(C(=O)OCC(C)=O)cc(NC(=O)c2ccco2)c1OC | 32.1%
6 | COc1ccccc1OCc1ccc(C(=O)N(C)c2ccccc2)o1 | 4.94% [at 16 µM]
7 | CCN(CC)CCN1C2=C(C(=O)CC(C)(C)C2)C(c2cccc(F)c2)C2=C1CC(C)(C)CC2=O | 177%
8 | CC(C)CCn1c(CN2CC(C)OC(C)C2)nc2c1c(=O)n(C)c(=O)n2C (stereo unspecified) | -16.3%
9 | COc1ccc(C2c3ccc(O)cc3Oc3ncn4nc(-c5ccccn5)nc4c32)cc1 (stereo unspecified) | -40%
10 | S=c1[nH]c2ccc(Cc3ccc4[nH]c(=S)[nH]c4c3)cc2[nH]1 | 16.8%
11 | CCOc1ccc2nc(NCCCNC(=O)c3cc(OC)c(OC)c(OC)c3)c(C#N)cc2c1 | 449%
12 | CSCCC1(C(=O)O)NC(c2ccccc2O)C2C(=O)N(C(C)C)C(=O)C21 (stereo unspecified) | 13%
13 | N#Cc1c2ccc(OCC(N)=O)cc2n2ccccc12 | 477%
14 | Cc1oc(/N=C/c2ccc(O)cc2O)c(C#N)c1C | -2.04%
15 | COc1ccc(Br)c(Cn2c(C)c(C(=O)NCc3ccc4c(c3)OCCO4)sc2=O)c1 | 3.45%
16 | COCCCOc1cc(NCc2ccccc2)c2ncn(C(C)C)c2c1 | 9.32%
17 | CCN(c1ccccc1)S(=O)(=O)c1ccc(OC)c(NC(=O)CN(C)C)c1 | 10.1%
18 | Cc1ccc(-n2c(C)cc(/C=N/NC(=O)Cn3c4ccccc4c(=O)c4ccccc43)c2C)cc1 | 19.5%

Row | SMILES | FRET change, negative = inhibition
19 | Nn1c(SCC(=O)N2CCCC2)nnc1-c1cccs1 | -7.59%
20 | O=C(c1ccccc1)N1CCN(c2ccc(NCc3ccc4c(c3)OCO4)cc2)CC1 | 10.7%
21 | O=[N+]([O-])c1cccc(Nc2c3ccccc3nc3ccccc23)c1 | -12.1%
22 | Cc1nc2ccccc2c2oc(C(=O)NCCCN3CCC(C)CC3)cc12 | 5.53%
23 | CCN1C(=O)c2cccc3c(S(=O)(=O)N(C)C)ccc1c23 | 252%
24 | O=C(CCCN1C(=O)CSc2ncccc21)N1CCN(Cc2ccccc2)CC1 | 5.04%
25 | c1ccc2cc3c(NCCN4CCOCC4)ccnc3cc2c1 | 241%
26 | Cn1cccc1/C=N/NC(=O)c1sc2cc(Cl)ccc2c1Cl | 81.4%
27 | O=c1oc2cc(O)ccc2cc1-c1nc2ccccc2o1 | 385%
28 | CCOc1ccc(S(=O)(=O)Nc2ccc(C(=O)N(CC)CC(=O)NCc3cccs3)cc2)cc1 | -4.53%
29 | Cc1cccn2c(=O)c3cc(C#N)c(=NC(=O)c4cccs4)n(CC(C)C)c3nc12 | 58.8%
30 | N#Cc1ccc(OCC(=O)OCC(=O)N2CCc3ccccc32)cc1 | -4.01%
31 | Cc1ccc(OCC(=O)NNc2c3ccccc3nc3ccccc23)cc1 | 8.32%
32 | Cc1ccc2c(c1)N(C(=O)CCC(=O)NCCCN1CCOCC1)CC(C)O2 (stereo unspecified) | 26%
33 | CN(C)C(=O)CSc1nc2ccc(C(=O)c3ccccc3)cc2[nH]1 | -11.8%
34 | CCN1CCc2c(sc(NC(=O)Nc3ccc(Cl)c(Cl)c3)c2C(N)=O)C1 | 339%
35 | CCc1nnc(NC(=O)c2ccc(-c3ccccc3F)o2)s1 | 7.19%
36 | O=C(COC(=O)c1cc(S(=O)(=O)N2CCCCC2)ccc1N1CCOCC1)c1ccccc1Cl | -0.931%
